Source: PubChem (National Center for Advancing Translational Sciences (NCATS))
Most compounds without a hit are left out; they make up all but 7.4% or so of the library.
NPC1 prom act: qHTS Assay for NPC1 Promoter Activators; Huh7 NPC1 promoter luciferase reporter, 24 h; Potency, µM (highest dose often 9.22 µM), without a hit: at the top dose activation, actives largely listed as activators; 2.4% of 320,000 active; AID 485313, 2010; further: % of control where 0% means no effect; nearly all actives have a fitted effect of over 60% in size
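Luminescence read-out of NPC1 promoter-driven luciferase in stably transfected Huh7 cells; compounds delivered in DMSO and left 24 h at 37C, 5% CO2, qHTS titration format.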
KinaseGlo FLuc: Counterscreen for Luciferase (Kinase-Glo TM) Inhibition | Luciferin 4-monooxygenase (Photuris pensylvanica), Q27757 | Kinase-Glo luciferase, ATP luminescence, 8 min | Potency, µM (top dose mostly 38.3 µM), without a hit: top-dose activity change, negative = inhibition, most hits filed as inhibitors | 0.28% of 200,000 active | AID 1379, 2008; further: on the % scale 0 is the no-effect control and ±100 the full control effect; nearly all actives have a fitted effect of over 60% in size
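Luminescence was the read-out, taken after 8-minute incubation at ambient temperature. Luciferase turned over luciferin with 10 uM ATP in imidazole pH 7.2 buffer containing KCl, MgCl2, Tween 20 and BSA.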
SMN2 splice enh: qHTS Assay for Enhancers of SMN2 Splice Variant Expression; HEK293 SMN2-luciferase splicing reporter, luminescence, 30-36 h; 2.8% of 210,000 active; Potency, µM (doses to about 46.1 µM), without a hit: at the highest dose activity change, positive = activation, usual class: activators; further: % of control where 0% means no effect; nearly all actives have a fitted effect of over 55% in size
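qHTS luciferase splicing reporter: luminescence rises when SMN2 exon 7 is included in transfected HEK293 cells. Compound exposure lasted 30-36 h at 37C, with 4.5 mM final sodium butyrate as control, followed by a ONE-Glo read.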
ELG1 genotoxic: qHTS screen for small molecules that induce genotoxicity in human embryonic kidney (HEK293T) cells expressing luciferase-tagged ELG1. Potency, µM (top dose mostly 46 µM), for inactives: at the top dose activity change, positive = activation, hits mostly activators. 1.3% of 330,000 active. HEK293T ELG1-luciferase reporter, luminescence, 16 h. AID 504466, 2011; further: % of control where 0% means no effect; nearly all actives have a fitted effect of over 60% in size
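DMSO vehicle served as control against compound-treated ELG1-luciferase HEK293T cells; exposure lasted 16 hr at 37 °C and 5% CO2, followed by ONE-Glo luminescence detection after 30 min.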
Rab9 promoter act: qHTS Assay for Rab9 Promoter Activators. Huh7 Rab9 promoter-luciferase reporter, luminescence, 24 h. Potency, µM (titrated, usually from 9.22 µM), for inactives: top-dose activation, negative = inhibition, actives largely listed as activators. 2.8% of 320,000 active; further: % of control where 0% means no effect; nearly all actives have a fitted effect of over 60% in size
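Huh7 reporter line, Rab9 promoter upstream of luciferase. Compound exposure 24 h at 37 °C in reduced-serum medium with 10% FBS. Read-out: luminescence.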
FLuc modulator: qHTS profiling assay for firefly luciferase inhibitor/activator using purifed enzyme and Km concentrations of substrates (counterscreen for miR-21 project); 6.9% of 360,000 active; Potency, µM (highest dose often 57.5 µM), for the others: at the highest dose activity change, negative = inhibition, usual class: inhibitors; purified FLuc, Km substrates, luminescence inhibition;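 further: plate controls were vehicle for no effect and reference inhibitor for full effect; nearly all actives have a fitted effect of over 55% in size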
Target sequence (P08659 whole entry, looked up): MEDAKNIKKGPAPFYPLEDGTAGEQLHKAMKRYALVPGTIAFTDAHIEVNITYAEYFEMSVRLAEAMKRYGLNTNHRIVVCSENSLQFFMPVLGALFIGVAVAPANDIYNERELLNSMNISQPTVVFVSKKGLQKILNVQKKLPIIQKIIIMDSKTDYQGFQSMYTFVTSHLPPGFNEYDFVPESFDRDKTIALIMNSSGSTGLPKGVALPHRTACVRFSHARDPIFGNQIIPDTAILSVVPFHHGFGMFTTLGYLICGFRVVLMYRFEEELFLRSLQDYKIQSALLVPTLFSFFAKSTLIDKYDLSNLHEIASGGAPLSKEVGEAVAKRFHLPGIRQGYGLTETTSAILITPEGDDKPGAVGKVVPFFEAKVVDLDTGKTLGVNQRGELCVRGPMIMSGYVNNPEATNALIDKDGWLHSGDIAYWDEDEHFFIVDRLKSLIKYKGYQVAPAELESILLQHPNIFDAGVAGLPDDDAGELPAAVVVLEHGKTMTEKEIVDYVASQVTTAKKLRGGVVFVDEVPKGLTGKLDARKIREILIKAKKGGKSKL
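Purified P. pyralis luciferase, 10 nM final, with Km-level 10 uM D-luciferin and 10 uM ATP in 50 mM Tris acetate pH 7.5, 10 mM Mg acetate, 0.01% Tween-20, 0.05% BSA; 6-point qHTS titration about 60 µM downward; luminescence read.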
Numbers without * were called inactive; ? = inconclusive; · = not tested or not shown; [ ] = remark or other dose. The call rests on the fitted dose curve; in most records, active means well fitted curve in the direction sought with a large enough effect; inconclusive means small, poorly fitted or top-dose-only effect, or another doubt; inactive means no such curve, though single readings can be large; an effect the other way counts as inactive or inconclusive. Potency means the concentration at half of the fitted maximal effect.

SMILES	NPC1 prom act	KinaseGlo FLuc	SMN2 splice enh	ELG1 genotoxic	Rab9 promoter act	FLuc modulator
CCOc1ccc2[nH]c(C(=O)N/N=C/c3ccc(OC)cc3)cc2c1	-8%	·	·	6%	-18%	11µM*
C=C(C)C1CC[C@]2(CO)CC[C@@]3(C)[C@H](CCC4[C@@]5(C)CCC(O)C(C)(C)C5CC[C@@]43C)C12 (stereo not given in full)	·	-3%	8%	·	·	·
CC1CCC/C(=C\Nc2ccc(O)cc2)C1=O (stereo not given)	2%	-10%	-11%	18µM*	?	21µM*
NC(=O)c1c(NC(=O)c2ccccc2C(=O)O)sc2c1CCCC2	2%	·	·	-6%	5%	17µM*
Cc1ccc2c(c1)N(C(=O)Nc1cccc3c1CCCC3)CCO2	·	·	·	·	·	4%
CCC(Sc1ncnc2sc3c(c12)CCCC3)C(=O)OCC(C)C (stereo not given)	·	·	-15%	·	·	4%
Cc1ccnc(NC(=O)c2ccc(Cl)c(NC(=O)CCc3ccccc3)c2)c1	10%	-3%	?	-7%	5%	?
O=C(O)C1SCCN1S(=O)(=O)c1ccc(N=NN2CCOCC2)cc1 (stereo not given)	-2%	0%	·	0%	-8%	1%
COCCOC(=O)c1c(-c2ccccc2)c(-c2ccccc2)nn(C)c1=O	·	·	-11%	·	·	-2%
CCCCOc1ccc(C(=O)Nc2ccc(S(=O)(=O)Nc3onc(C)c3C)cc2)cc1	-7%	·	·	0%	-6%	17µM*
CCC(Sc1nncn2c1cc1occc12)C(=O)Nc1ccc(C)c(Cl)c1 (stereo not given)	·	·	·	·	·	-3%
CN(C)/C=N/C(=S)Nc1ccc(Br)cc1F	?	-12%	28%	24%	4µM*	19µM*
COc1ccc(Cl)cc1NC(=O)c1cnc2sc(N3CCOCC3)nn2c1=O	·	·	·	·	·	-3%
CCC1(O)CC2CN(CCc3c([nH]c4ccccc34)[C@@](C(=O)OC)(c3cc4c(cc3OC)N(C)C3[C@]45CCN4CC=C[C@@](CC)([C@@H](OC(C)=O)[C@]3(O)C(=O)OC)[C@H]45)C2)C1 (stereo not given in full)	-23%[46.1 µM]	-3%	-45%	·	-39%[46.1 µM]	·
N/C(=N\OC(=O)c1cccc(Br)c1)c1ccccc1	19%	-9%	?	?	2%	0.85µM*
O=C(O)c1sc2cc(C(F)(F)F)cnc2c1-c1cccs1	2%	5%	6%	-8%	-10%	11µM*
CN(C(=O)Nc1ccc(Cl)cc1Cl)C1CCCC1	?	·	·	?	4µM*	19µM*
Cc1cc(CNC(=O)c2cc(COc3ccc(F)c(F)c3)on2)nn1C	2.8µM*	·	·	?	1.3µM*	?
O=C(Nc1nnc(CCc2ccccc2)s1)c1cccs1	?	2%	26%	8%	?	?
Cc1ccn2c(=O)nc(SCC(=O)c3ccccc3)nc2c1	?	·	·	?	?	15µM*
CCOc1ccccc1CNC(=O)c1cnc2sc(N3CCOCC3)nn2c1=O	·	·	·	·	·	-6%
COc1ccc(NC(=O)COC(=O)CCCOc2ccc(Cl)cc2Cl)cc1Cl	-3%	-3%	8%	8%	2%	15µM*
Cn1nnc(NC(=O)c2cccc(F)c2)n1	-3%	11%	-9%	5%	-1%	1%
Nc1ccc(OCc2ccccc2)cc1	28%	-1%	13µM*	19%	?	?
COCC(=O)Nc1nc2ccc(C)cc2s1	2.5µM*	-19%	10µM*	2.1µM*	1.1µM*	9.5µM*
SMILES	NPC1 prom act	KinaseGlo FLuc	SMN2 splice enh	ELG1 genotoxic	Rab9 promoter act	FLuc modulator
O=C(Nc1nc2c(s1)CCCC2=O)c1cnccn1	?	?	20µM*	23µM*	?	?
CC(/C=N/NC(=O)c1n[nH]c2c1CCC2)=C\c1ccccc1	28%	-2%	?	2.3µM*	2%	4.8µM*
CC(C)C[C@@H](CC(=O)N[C@H](CC(=O)N[C@@H]1CCCC[C@H]1C(=O)N[C@H](CC(=O)N[C@@H](CCC(=O)O)CC(=O)O)CC(C)C)C(C)C)NC(=O)[C@@H]1CNCC[C@H]1N	·	2%	9%	·	·	·
COc1ccc(CNC(=O)c2cc3c(=O)n(Cc4cccs4)ccc3nc2C)cc1	·	·	·	·	·	-9%
CC(C)(C)c1ccc(C(=O)NNC(=O)c2ccncc2)cc1	9%	·	·	3%	11%	19µM*
COc1cccc(C(=O)Nc2cccc(-c3cn4ccsc4n3)c2)c1OC	·	·	·	·	·	15µM*
Cc1nc2ccccn2c1C(=O)N/N=C/c1cc(C)n(-c2ccc(Br)cc2)c1C	-4%	2%	-46%	-1%	-1%	12µM*
O=C(CSc1nnc2ccccn12)NNC(=O)c1ccc(Cl)cc1	-2%	0%	-7%	-2%	-4%	-7%
CC(=O)c1sc(NC(=O)Cc2c(F)cccc2Cl)nc1C	0%	·	·	-6%	0%	-1%
CCCCCC1=C2CNC(CCC)(C(=O)OC)C=C2C(C)C1=O (stereo not given)	·	-5%	-25%	·	·	·
CCCC(=O)Nc1cc(C)c(O)c(-c2nc3ncccc3o2)c1	·	·	3%	·	·	-2%
N#Cc1ccccc1Cn1c(=O)n(CCCC(=O)NCc2ccc3c(c2)OCO3)c(=O)c2sccc21	·	·	-3%	·	·	-8%
CC(=O)Nc1sc(N/N=C\c2ccco2)nc1-c1cccs1	-2%	2%	-11%	2%	16%	17µM*
Cc1ccc(C(=O)Nc2ccc(Cl)cc2C)c(Cl)c1	0.89µM*	-1%	10µM*	2.9µM*	3.2µM*	1.7µM*
NCCC(O)C(=O)NC1C[C@@H](N)[C@H](O[C@@H]2OC(CN)C(O)C(O)C2O)C(O)[C@H]1O[C@H]1OC(CO)C(O)C(N)C1O (stereo not given in full)	·	-9%	3%	·	·	·
Fc1ccc(F)c(C2=NNC(=NCC3CCCO3)SC2)c1 (stereo not given)	?	-2%	?	14%	2.2µM*	?
O=C(O)c1ccc(C(=O)c2ccccc2)c(C(=O)O)c1	·	-11%[7.66 µM]	4%[9.22 µM]	·	·	·
Cc1cc(OCc2cc(C(=O)N(C)C3CCOC3)no2)cc(C)c1Cl (stereo not given)	3.2µM*	·	·	?	1.8µM*	6µM*
O=C(N/N=C/c1cc(Br)c(O)c(Br)c1)c1cc2c(ccc3ccccc32)o1	1%	·	·	-1%	0%	3µM*
Cc1cc(C(=O)O/N=C(\N)c2ccc(C(C)(C)C)cc2)no1	3.5µM*	·	·	10%	1.8µM*	6µM*
COc1cc([C@@H]2c3cc4c(cc3C(OC3OC5COC(C)OC5C(O)C3O)C3COC(=O)[C@@H]32)OCO4)cc(OC)c1O (stereo not given in full)	·	2%	·	·	·	·
Cc1cc2oc(C(=O)NCCc3ccc(S(N)(=O)=O)cc3)c(C)c2cc1C	1%	-2%	8%	13%	2%	-5%
COc1ccccc1C(=O)Nc1cc2c(cc1N1CCOCC1)n(C)c(=O)n2C	·	·	13%	·	·	1%
CCn1cc(/C=N\NC(=O)c2c[nH]c3ccccc23)c(C)n1	15%	0%	27%	4%	19%	21µM*
